The results in this text go back to PubChem BioAssay (NCI).

Among the test systems are NCI-H23 lung; NCI-H226 lung; NCI-H322M lung; HOP-62 NSCLC; NCI-H460 lung; HOP-92 NSCLC; NCI-H522 lung; A549/ATCC NSCLC; 786-0 renal; COLO 205 colon.
Common to all, as to assay: NCI-60 one-dose screen, 48 h (100 = growth as untreated, 0 = no growth, -100 = all killed)
What all share (details): 10 µM unless noted

Compounds without any hit were thinned out: in the full panel of roughly 83,000, 20% have a hit.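 Activity criterion: percent growth below 10, measured after cells in 96-well plates were exposed to a single compound concentration for 48 hours.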 A number with no mark means an inactive call. Calls of active or inactive are those of the source.

Take `CNCc1cccnc1`: the growth is 104% in the assay with NCI-H23 lung; 101% in the assay on NCI-H226 lung; 113% in the assay on NCI-H322M lung; 114% in the assay on HOP-62 NSCLC; 114% in the assay with NCI-H460 lung; 108% in the assay on HOP-92 NSCLC. Besides, the growth with NCI-H522 lung is 84.2%; in the assay on A549/ATCC NSCLC, 97.6%; in the assay on 786-0 renal it was 107%; in the assay with COLO 205 colon it was 122%.

Turning to `CC(CC1CCCCC1)NCc1ccccc1` (stereo not given), the growth is 85.7% with NCI-H23 lung; 101% in the assay on NCI-H226 lung; 95% in the assay on NCI-H322M lung; 102% in the assay on HOP-62 NSCLC; 105% with NCI-H460 lung; 80.1% with HOP-92 NSCLC. For the same compound, the growth in the assay on NCI-H522 lung was 94.6%; with A549/ATCC NSCLC, 98.2%; with 786-0 renal, 99.9%; in the assay with COLO 205 colon, 103%.

Regarding `OCCNC(Cc1ccccc1)c1ccc2c(c1)OCO2` (stereo not given), the growth in the assay on NCI-H23 lung is 100%; in the assay with NCI-H226 lung it was 96.5%; in the assay on NCI-H322M lung, 98.4%; in the assay on HOP-62 NSCLC, 77.7%; in the assay on NCI-H460 lung, 106%; with HOP-92 NSCLC, 73.1%. In addition, the growth with NCI-H522 lung is 67.5%; in the assay with A549/ATCC NSCLC, 90.8%; in the assay on 786-0 renal it was 95.5%; with COLO 205 colon it was 91%.

On to `O=Cc1cn(Cc2ccc(Cl)cc2)c2ccccc12`, for which the growth in the assay with NCI-H23 lung was 84.9%; with NCI-H226 lung, -26.9% (active); in the assay on NCI-H322M lung it was 82.5%; in the assay with HOP-62 NSCLC, 76.9%; in the assay on NCI-H460 lung, 5.05% (active); in the assay on HOP-92 NSCLC, 76.4%. In addition, the growth in the assay on NCI-H522 lung is 93.4%; in the assay on A549/ATCC NSCLC, 64.8%; in the assay on 786-0 renal it was 94.1%; with COLO 205 colon it was 22%.

Take `CC12CCC(O)CC1=CCC1C2CCC2(C)C(O)CCC12` (stereo not given): the growth with NCI-H23 lung is 111%; in the assay with NCI-H226 lung it was 90%; with NCI-H322M lung, 101%; in the assay with HOP-62 NSCLC, 103%; in the assay on NCI-H460 lung it was 101%; in the assay with HOP-92 NSCLC it was 85.4%. For the same compound, the growth in the assay on NCI-H522 lung was 94.8%; in the assay with A549/ATCC NSCLC, 109%; in the assay with 786-0 renal it was 103%; in the assay on COLO 205 colon it was 106%.

Take `CCNc1nc(Cl)nc(NCC)n1`: the growth in the assay on NCI-H23 lung is 111%; in the assay on NCI-H226 lung, 90.4%; with NCI-H322M lung, 100%; with HOP-62 NSCLC, 93%; in the assay with NCI-H460 lung it was 102%; in the assay on HOP-92 NSCLC, 65.1%. In addition, the growth is 105% with NCI-H522 lung, 85.7% with A549/ATCC NSCLC, 108% in the assay on 786-0 renal and 102% in the assay with COLO 205 colon.

As for `CC(=O)O[C@H]1C(=O)[C@@]2(C)[C@H]([C@H](OC(=O)c3ccccc3)[C@]3(O)C[C@H](OC(=O)[C@H](OC(=O)OC[C@@H]4COC(C)(C)O4)[C@@H](NC(=O)c4ccccc4)c4ccccc4)C(C)=C1C3(C)C)[C@]1(OC(C)=O)CO[C@@H]1C[C@@H]2O`, the growth in the assay with NCI-H23 lung was 19.9%; in the assay on NCI-H226 lung, 60.4%; with NCI-H322M lung it was 14.4%; with HOP-62 NSCLC, 19.3%; in the assay with NCI-H460 lung, 3.59% (active); in the assay on HOP-92 NSCLC it was 64.6%. Further, the growth in the assay with NCI-H522 lung was 1.08% (active); with A549/ATCC NSCLC, 11.9%; in the assay on 786-0 renal it was 19.4%; with COLO 205 colon, -28.4% (active).

Take `COC(=O)C12CC(NC(=O)c3csc([C@@H](C[C@H](C(C)C)N(C)C(=O)[C@@H](NC(=O)[C@H]4CCCCN4C)C4CC4)OC(C)=O)n3)(C1)C2`: the growth with NCI-H23 lung is 29.4%; with NCI-H226 lung it was 14.6%; in the assay on NCI-H322M lung it was 45%; with HOP-62 NSCLC it was 6.31% (active); with NCI-H460 lung, 7.21% (active); in the assay on HOP-92 NSCLC it was 18.7%. Further, the growth with NCI-H522 lung was -4.14% (active); with A549/ATCC NSCLC it was 13%; with 786-0 renal, 24.5%; in the assay with COLO 205 colon it was -64.5% (active).

In the case of `CC1[C@H](C)OC(=O)CC(O)CC(O)CC(O)CCC(O)C(O)C[C@]2(O)CC(O)C(C(=O)O)C(CC(OC3O[C@H](C)[C@@H](O)[C@H](N)[C@@H]3O)/C=C/C=C/C=C/C=C/CC/C=C/C=C/[C@H](C)[C@H]1O)O2` (stereo not given in full), the growth in the assay with NCI-H23 lung is 90.8%; in the assay on NCI-H226 lung, 99.1%; with NCI-H322M lung, 105%; in the assay with HOP-62 NSCLC it was 105%; with NCI-H460 lung, 103%; with HOP-92 NSCLC, 101%. Besides, the growth in the assay with NCI-H522 lung is 114%; with A549/ATCC NSCLC, 97.8%; in the assay on 786-0 renal, 105%; with COLO 205 colon, 93.7%.

As for `Cc1c(O)c(CN(CCCl)CCCl)cc(CN(CCCl)CCCl)c1O`, the growth in the assay on NCI-H23 lung was 102%; in the assay on NCI-H226 lung, 95.6%; with NCI-H322M lung it was 94.8%; in the assay on HOP-62 NSCLC it was 102%; in the assay with NCI-H460 lung, 31.4%; with HOP-92 NSCLC, 47.3%. Besides, the growth in the assay with NCI-H522 lung was 79.4%; in the assay with A549/ATCC NSCLC, 67.8%; in the assay on 786-0 renal it was 99.6%; in the assay on COLO 205 colon, 78.1%.

Regarding `COC(=O)[C@@H](C)C[C@H](Cc1ccccc1)NC(=O)c1csc([C@@H](C[C@H](C(C)C)N(C)C(=O)C2(NC(=O)[C@H]3CCCCN3C)CC2)OC(C)=O)n1`, the growth was 15.7% in the assay with NCI-H23 lung; 50.8% in the assay with NCI-H226 lung; 44.8% with NCI-H322M lung; 9.05% (active) with HOP-62 NSCLC; 3.12% (active) with NCI-H460 lung; -3.99% (active) in the assay on HOP-92 NSCLC. For the same compound, the growth was 1.55% (active) in the assay on NCI-H522 lung, 11.7% in the assay with A549/ATCC NSCLC, 17.6% in the assay with 786-0 renal and -55% (active) with COLO 205 colon.

As for `COc1cc([N+](=O)[O-])c2nc(C)ccc2c1[N+](=O)[O-]`, the growth with NCI-H23 lung is 105%; in the assay with NCI-H226 lung, 104%; in the assay on NCI-H322M lung, 139%; with HOP-62 NSCLC, 132%; in the assay on NCI-H460 lung, 115%; with HOP-92 NSCLC it was 96.3%. Further, the growth in the assay with NCI-H522 lung was 87.2%; with A549/ATCC NSCLC, 107%; in the assay on 786-0 renal, 105%; in the assay with COLO 205 colon, 77.6%.

Take `O=[N+]([O-])c1c(Br)sc(Br)c1[N+](=O)[O-]`: the growth with NCI-H23 lung was 37.3%; in the assay on NCI-H226 lung, 87.8%; with NCI-H322M lung it was 84.9%; with HOP-62 NSCLC, 75.2%; in the assay with NCI-H460 lung, 75.1%; in the assay with HOP-92 NSCLC, 43%. The growth is -72.9% (active) in the assay on NCI-H522 lung, 77.3% with A549/ATCC NSCLC, -36% (active) with 786-0 renal and -77.7% (active) with COLO 205 colon.
